Structures are written as SMILES. Inconclusive results are not listed. Active and inactive are the calls of the source. Calls follow the shape of the dose curve; as a rule, active = well fitted curve in the direction sought with a large enough effect; inconclusive = small, poorly fitted or top-dose-only effect, or another doubt; inactive = no such curve, though single readings can be large; an effect the other way counts as inactive or inconclusive.

Assay [1] in a line: Cell Viability - LYMP2-004 (AID 966). Also: nearly all actives have a fitted effect of over 65% in size. The essentials: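 Acute toxicity is scored as a concentration-dependent drop in intracellular ATP, quantified by luciferase luminescence, in human lymphoblastoid cells exposed to compound for 24 hr. AC50 derives from Hill-equation modelling.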
Assay [2] can be described thus: Cell Viability - LYMP2-005 (AID 967). Also: series mostly up to about 92 µM. The essentials: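 Human lymphoblastoid LYMP2-005 cells, 2,500 per well in complete medium, rested 5 h at 37C then compound-treated 24 h at 37C. Intracellular ATP read by CellTiter-Glo luminescence after 30 min at room temperature; AC50 from Hill-equation fits of concentration-response data.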
A short description of assay [3]: Cell Viability - LYMP2-009 (AID 968). Also: series mostly up to about 92 µM; nearly all actives have a fitted effect of over 55% in size.
The nature of assay [4]: Cell Viability - LYMP2-011 (AID 969). Also: nearly all actives have a fitted effect of over 60% in size. The procedure, abridged: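 Acute toxicity is scored as a concentration-dependent drop in intracellular ATP of a human lymphoblastoid line after 24 hr treatment. Values are AC50s modeled with the Hill equation.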
Assay [5] is described as follows: Cell Viability - LYMP2-013 (AID 970). Also: series mostly up to about 92 µM; nearly all actives have a fitted effect of over 55% in size. The essentials: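 Acute toxicity was measured in human lymphoblastoid cells (2500/well) exposed to compound titrations for 24 hr, with ATP luminescence (CellTiter-Glo) as read-out and AC50 fitted by Hill equation.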
Assay [6] in a line: Cell Viability - LYMP2-015 (AID 971). Also: nearly all actives have a fitted effect of over 55% in size. The essentials: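 Acute toxicity was scored as a concentration-dependent drop in intracellular ATP in lymphoblastoid cells after 24 hr compound exposure in complete medium. Detection used CellTiter-Glo luciferase luminescence.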
A short description of assay [7]: Cell Viability - LYMP2-019 (AID 973). Also: nearly all actives have a fitted effect of over 55% in size. The procedure, abridged:
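Cells plated at 2500/well and allowed 5 hr at 37 C before compound addition. After 24 hr incubation, CellTiter-Glo reagent was added, plates sat 30 min at room temperature, and luminescence was recorded.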

Assay [8] can be described thus: Cell Viability - LYMP2-021 (AID 974). The essentials: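 Concentration-response cytotoxicity in a human lymphoblastoid line: 24 hr treatment at 37 C in complete culture medium, tetraoctylammonium bromide as positive control, luminescent ATP quantitation as viability measure.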
Assay [9] in a line: Cell Viability - LYMP2-023 (AID 975). The procedure, abridged:
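Concentration-dependent drop in intracellular ATP measures acute cytotoxicity in a human lymphoblastoid line treated for 24 hours in complete culture medium. AC50 values are taken from Hill-equation fits of qHTS data.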

Assay [10] in a line: Cell Viability - LYMP2-025 (AID 976). Also: series mostly up to about 92 µM. The procedure, abridged: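 In qHTS format, LYMP2-025 lymphoblastoid cells in complete culture medium received compound for 24 hr; ATP-based CellTiter-Glo signal gave viability, with AC50 derived by Hill equation.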
Assay [11] in a line: Cell Viability - LYMP2-002 (AID 977).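 Also: series mostly up to about 92 µM; compound exposure lasted 24 h at 37 °C.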 The essentials:
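Cytotoxicity is scored as concentration-dependent loss of cellular ATP in a human lymphoblastoid line after 24 hr compound treatment at 37 C. AC50 is obtained by modelling concentration-response data with the Hill equation.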

Assay [12] is described as follows: Cell Viability - LYMP2-006 (AID 978). Also: series mostly up to about 92 µM; nearly all actives have a fitted effect of over 60% in size. The procedure, abridged: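 Human lymphoblastoid cells (LYMP2-006), 2500/well in complete medium, were treated with compound for 24 hr at 37 C. Cellular ATP was read by CellTiter-Glo luminescence after 30 min, and AC50 values came from Hill-equation fits of concentration-response data.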
A short description of assay [13]: Cell Viability - LYMP2-007 (AID 979).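 Also: cells exposed to compound for 24 h before reading; nearly all actives have a fitted effect of over 60% in size.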 The procedure, abridged: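 Acute toxicity is scored as a concentration-dependent fall in intracellular ATP in human lymphoblastoid cells treated 24 hr at 37 C, measured by luciferase luminescence; Hill-equation modelling yields AC50.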
Assay [14] is described as follows: Cell Viability - LYMP2-010 (AID 981). Also: potency is read from the fitted curve at half-maximal effect. The essentials:
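Acute toxicity is scored as a concentration-dependent loss of cellular ATP in human lymphoblastoid cells after 24 hr compound exposure in complete medium. Tetraoctylammonium bromide is the positive control.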

A short description of assay [15]: Cell Viability - LYMP2-012 (AID 982).
The nature of assay [16]: Cell Viability - LYMP2-014 (AID 983). Also: series mostly up to about 92 µM; nearly all actives have a fitted effect of over 50% in size. The essentials: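 Decrease in intracellular ATP after 24 hr treatment at 37 C, measured by luciferase luminescence, indicated cytotoxicity. Concentration-response data were fitted with the standard Hill equation to give AC50.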
Assay [17] can be described thus: Cell Viability - LYMP2-016 (AID 984). The essentials:
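Human lymphoblastoid LYMP2-016 cells, 2500 per well, treated with compounds for 24 h at 37 C. Viability read as intracellular ATP by CellTiter-Glo luminescence after 30 min at room temperature; AC50 from Hill fits of concentration-response.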

Assay [18] in a line: Cell Viability - LYMP2-018 (AID 985).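 Also: compound exposure lasted 24 hr at 37 °C; nearly all actives have a fitted effect of over 50% in size.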 The essentials:
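Acute cytotoxicity is scored as a concentration-dependent drop in intracellular ATP after 24 hr exposure of the lymphoblastoid line in complete culture medium, measured by luciferase luminescence. Potency is expressed as AC50 from Hill modelling.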

The nature of assay [19]: Cell Viability - LYMP2-017 (AID 972). The procedure, abridged:
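Steps: plate 2500 lymphoblastoid cells per well; incubate 5 hr at 37 C; add compound across a concentration series and incubate 24 hr at 37 C; add CellTiter-Glo and read luminescence after 30 min at room temperature; fit Hill curves for AC50.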

Assay [20] can be described thus: Cell Viability - LYMP2-008 (AID 980). Also: nearly all actives have a fitted effect of over 60% in size. The essentials: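 Acute cytotoxicity is scored as concentration-dependent loss of cellular ATP in a human lymphoblastoid line after 24 hr treatment at 37 C. ATP is quantified by luciferase luminescence.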

With `CCOCCOCC`, the Potency result in [1], in assay [3], in assay [4], in [5], in assay [6] and in assay [7] was “inactive” in each case. Besides, the Potency entry in [8], in assay [9], in [10], in [11], in assay [12] and in assay [13] was “inactive” throughout. In addition, the Potency result in assay [14], in assay [15], in assay [16], in assay [17] and in assay [18] was “inactive” throughout. In addition, in [2], the molecule was called inactive.

Turning to `CC(=C/C=C/C(C)=C/C=C/C=C(C)/C=C/C=C(C)/C=C/C(=O)O)/C=C/C(=O)O`, the Potency result in [1], in assay [3], in [4], in assay [5], in [6] and in assay [19] was “inactive” each time. Besides, the Potency result in assay [7], in assay [9], in assay [10], in assay [11], in [12] and in assay [13] was “inactive” each time. Moreover, the Potency result in assay [20], in assay [14], in assay [15], in assay [16], in assay [17] and in assay [18] was “inactive” in each case. The molecule was classed as inactive in [2].

Turning to `Cc1ccccc1C=O`, the Potency entry in [1], in [3], in [4], in assay [5], in assay [6] and in [19] was “inactive” throughout. The Potency entry in assay [7], in [9], in [10], in assay [11], in assay [12] and in [13] was “inactive” throughout. The Potency result in assay [20], in [14], in assay [15], in assay [16], in assay [17] and in [18] was “inactive” in each case. Moreover, in assay [2], the result was inactive.

In the case of `Cc1cccc([N+](=O)[O-])c1C(=O)O`, the Potency result in assay [1], in assay [3], in assay [4], in assay [5], in assay [6] and in [7] was “inactive” throughout. The Potency entry in assay [8], in assay [9], in assay [10], in [11], in assay [12] and in assay [13] was “inactive” each time. Also, the Potency result in assay [20], in assay [14], in [15], in assay [16], in assay [17] and in [18] was “inactive” each time. The outcome in [2] was inactive.

Consider `CCC(=O)/C=C/C1C(C)=CCCC1(C)C` (configuration not stated), for which the Potency entry in assay [1], in assay [3], in assay [4], in [5], in assay [6] and in assay [19] was “inactive” in each case. For the same molecule, the Potency entry in assay [8], in assay [9], in [10], in assay [11], in assay [12] and in assay [20] was “inactive” each time. The Potency result in [16], in assay [17] and in assay [18] was “inactive” throughout. Further, the molecule was called inactive in [2]. The Potency in assay [14] is 50.1 µM (active).

With `O=CNc1ccccc1`, the Potency result in assay [1], in assay [3], in assay [4], in [5], in assay [6] and in assay [19] was “inactive” in each case. For the same molecule, the Potency result in assay [7], in [9], in assay [10], in assay [11], in assay [12] and in assay [13] was “inactive” throughout. Moreover, the Potency result in [14], in assay [15], in [16], in assay [17] and in assay [18] was “inactive” in each case. For the same molecule, the call in [2] was inactive.

Turning to `CCCCC(CC)CNCC(CC)CCCC` (configuration not stated), the Potency result in assay [1], in assay [3], in assay [4], in assay [5], in [6] and in [7] was “inactive” each time. Besides, the Potency result in assay [8], in assay [9], in assay [10], in [11], in assay [12] and in [13] was “inactive” each time. The Potency entry in assay [20], in assay [14], in [15], in [16], in assay [17] and in assay [18] was “inactive” throughout. Moreover, in assay [2], the result was inactive.

`O=C(O)CN(CC(=O)O)CC(=O)O`: the Potency entry in assay [1], in assay [3], in assay [4], in assay [5], in assay [6] and in assay [19] was “inactive” each time. Also, the Potency result in assay [7], in assay [9], in assay [10], in [11], in assay [12] and in assay [20] was “inactive” each time. For the same molecule, the Potency result in [14], in assay [15], in [16], in assay [17] and in [18] was “inactive” throughout. Also, the molecule was classed as inactive in assay [2].

Source of the values: PubChem BioAssay (NCATS).
